# In PubChem BioAssay AID463173 (ICCB-Longwood Screening Facility, Harvard Medical School, 2010):
# The campaign covered roughly 52,000 compounds. About 4,300 (8.3%) were called active. Rule as the data show it: active = survival mostly below about 52% (no sharp cut-off); inactive = mostly above about 56%. For the sample, actives were picked, then their nearest neighbours and some compounds at random.
# Test system: DeltatarO mutant
# Assay: growth inhibition of S. aureus wild type versus tarO mutant, primary screen, teichoic acid synthesis inhibitors, RN4220, OD600 (AID 463173)
# Details: OD600, 18 h, stronger effect = lower value, screened at 18.75 µg/mL (by protocol)
row,Compound,survival
1,Cn1nnnc1SCCCNCc1cccc(OCc2ccccc2)c1,85% (inactive)
2,Cc1ccc(S(=O)(=O)N2CCC(C(=O)NCc3ccccc3Cl)CC2)cc1,74% (inactive)
3,Cc1ccc(C)c(NC(=O)C(=O)NCC(c2cccnc2)N2CCN(c3ccc(F)cc3)CC2)c1 (centres undefined),15% (active)
4,CCOC(=O)c1cc2c(=O)n3ccccc3nc2n(Cc2ccco2)c1=NC(=O)c1ccccc1Br,71% (inactive)
5,CNC(=O)c1cc2c(n(-c3ccc(C)cc3)c1=O)CC(C)(C)CC2=O,93% (inactive)
6,CC1CCC(NC(=O)c2cc3c(Cl)nc4ccccc4c3s2)CC1 (centres undefined),87% (inactive)
7,COCCn1c(CCC(=O)Nc2ccc(C)c(Cl)c2)nc2cccnc21,84% (inactive)
8,O=C(CN1C(=O)C2CCCCN2c2ccc(C(=O)N3CCCC3)cc21)NCc1cccc(Cl)c1 (centres undefined),68% (inactive)
9,O=C(CSc1nc2c(c(=O)[nH]1)CCCC2)Nc1ccccc1C(F)(F)F,58% (inactive)
10,CC(C)c1ccc(/C=C(\C#N)c2nc(-c3ccc(O)cc3)cs2)cc1,-1% (active)
11,Cc1ccc(NC(=O)C(C)Sc2n[nH]c(-c3ccccc3O)n2)cc1 (centres undefined),23% (active)
12,CCOc1ccc2nc(N3CCCC(C(=O)NCCc4ccc(Cl)cc4)C3)sc2c1 (centres undefined),48% (active)
13,CCn1cc(S(=O)(=O)c2ccc(C)cc2)c(=O)c2cc(F)c(N3CCCCCC3)cc21,90% (inactive)
14,CCSc1nc2c([nH]c3ccccc32)c(=O)n1-c1cccc(OC)c1,94% (inactive)
15,O=C(COCc1cc(-c2cccs2)on1)NCc1cccc(Cl)c1,117% (inactive)
16,COc1ccc(-c2cn3nc(N4CCCC(C(=O)Nc5cc(C)ccc5C)C4)sc3n2)cc1 (centres undefined),76% (inactive)
17,CCC(=O)N1CCc2cc(Br)cc(S(=O)(=O)NCCc3ccc(OC)c(OC)c3)c21,52% (inactive)
18,COc1ccc(CCNC(=O)c2cc3c(s2)-c2c(C)cccc2OC3)c(OC)c1,85% (inactive)
19,COc1ccc(CCNC(=O)c2c(C)oc3nc(C)nc(N4CCOCC4)c23)cc1OC,102% (inactive)
20,CCc1nccn1S(=O)(=O)c1cc(Br)ccc1Br,43% (active)

row,Compound,survival
1,CCOc1ccc(C(=O)NCCc2csc(-c3cccnc3)n2)cc1,81% (inactive)
2,CCOc1ccccc1NC(=O)c1ccc(F)c(S(=O)(=O)N2CCN(c3ccc(F)cc3)CC2)c1,76% (inactive)
3,COC(=O)c1ccc(NC(=O)Cn2c(=O)oc3ccccc32)cc1,69% (inactive)
4,COc1ccc(C(=O)NCc2cn3ccc(C)cc3n2)cc1,96% (inactive)
5,CCOC(=O)c1c(C)[nH]c(C)c1S(=O)(=O)NCC(=O)Nc1ccc(CC)cc1,96% (inactive)
6,CCCc1nnc(NC(=O)c2cc(=O)c3ccccc3o2)s1,63% (inactive)
7,COc1ccc(N2CCN(CCCNC(=O)c3c(C)nn(-c4ccc(F)cc4)c3-n3cccc3)CC2)cc1,71% (inactive)
8,Clc1ccc(Nc2nc(-c3ccccc3)c3cc(Cl)ccc3n2)cc1,54% (inactive)
9,COc1ccc(Cl)cc1NC(=O)CN(c1cc(C)cc(C)c1)S(=O)(=O)c1c(C)n[nH]c1C,9% (active)
10,COc1ccc2cc(C(=O)NCc3ccc4c(c3)CCN4C(=O)c3ccc(C)cc3)[nH]c2c1,75% (inactive)
11,Nc1nnc(CC(=O)N2CCCC2)s1,99% (inactive)
12,O=C(Cn1c(SCCOc2ccc(Cl)cc2)nc2ccccc21)N1CCCCC1,50% (inactive)
13,COc1ccccc1N1CCN(Cc2cc(COC(C)C)c3cccnc3c2O)CC1,84% (inactive)
14,Cc1ccc2nc(-c3cccc(NC(=O)CSc4ccc(Cl)cc4)c3)oc2c1,56% (inactive)
15,Cn1c(=O)c2ccccc2n2c(CCC(=O)N3CCN(c4cccc(Cl)c4)CC3)nnc12,82% (inactive)
16,CCCCNC(=O)c1[nH]c2ccccc2c1Sc1ccc(C)cc1,75% (inactive)
17,COc1ccc(CNC(=O)Cc2ccc(NC(=O)N3CCSc4ncccc43)cc2)cc1,95% (inactive)
18,CC1=C(C(=O)OCC2CCCCC2)C(c2cccc(F)c2F)CC(=O)N1 (centres undefined),95% (inactive)
19,O=C(CNS(=O)(=O)c1ccc(Br)s1)N1CCN(c2ccccc2F)CC1,36% (active)
20,O=C(Nc1cc(-c2nc3ccccc3o2)ccc1Cl)c1cc([N+](=O)[O-])ccc1N1CCOCC1,57% (inactive)

row,Compound,survival
1,Cc1ccc(-n2ncc(C(=O)N3CCN(c4cccc(C)c4C)CC3)c2C2CCNCC2)c(C)c1,83% (inactive)
2,Cc1nc2ccc(S(=O)(=O)CCC(=O)Nc3ccc(C)c(C)c3)cc2s1,107% (inactive)
3,Cc1cc(-c2nc3ncccc3o2)ccc1NC(=O)COc1cc(C)c(Cl)c(C)c1,65% (inactive)
4,COc1ccc(-n2nnnc2SCC(=O)NCCc2ccccc2)cc1,53% (inactive)
5,COc1cccc(N2CCN(C(=O)C(CCSC)NS(=O)(=O)c3ccc4c(c3)oc(=O)n4C)CC2)c1 (centres undefined),106% (inactive)
6,O=c1[nH]c(SCc2cccc(Cl)c2)nc2c1CCC2,85% (inactive)
7,Cc1ccc(C2=NN(CC(=O)NCCc3ccc(Cl)cc3)C(=O)CC2)cc1,117% (inactive)
8,Cc1nnc(N2CCCC(C(=O)NCCc3ccccc3)C2)c2nn(-c3ccccc3)c(C)c12 (centres undefined),94% (inactive)
9,CCOC(=O)CC(NC(=O)Cn1nnc(-c2ccccc2F)n1)c1ccccc1Cl (centres undefined),77% (inactive)
10,CCc1ccc(CNC(=O)c2cc3c(=O)oc4ccc(C)cc4c3s2)cc1,82% (inactive)
11,COc1ccc(C2C=C(c3ccccc3)Nc3nc(NS(=O)(=O)c4ccc(C)cc4)nn32)cc1 (centres undefined),55% (inactive)
12,CCN(CC)CCCNC(=O)C(=O)Nc1ccc2nc3n(c(=O)c2c1)CCCCC3,91% (inactive)
13,O=C(Cc1ccc(F)cc1)N1CCC(c2nc3c(nnn3Cc3ccc(F)cc3)c(=O)[nH]2)CC1,66% (inactive)
14,CCOC(=O)c1cnc2ccc(C(=O)OC)cc2c1Nc1ccccc1CC,-3% (active)
15,O=C(Nc1ccccc1)N(Cc1cccc(Cl)c1)c1ccccn1,37% (active)
16,Cc1cccc(Nc2nnc(-c3ccc(C)c(S(=O)(=O)N4CCCCC4)c3)c3ccccc23)c1,104% (inactive)
17,CCc1cccc(NC(=O)Nc2ccc3c(c2)N(C)C(=O)c2ccccc2S3)c1,26% (active)
18,CCc1ccc(NC(=O)CC2C(=O)N(c3ccc(C)cc3)C(=O)N2CCc2ccncc2)cc1 (centres undefined),81% (inactive)
19,COc1ccc(NC(=O)c2oc3ccccc3c2NC(=O)c2cc3ccccc3o2)c(OC)c1,72% (inactive)
